# In all, about 25,000 sequences were measured (“ln(normalized median fluorescence intensity)”: median about 9.7, highest 2% from about 11 on). The sample holds the highest values, similar sequences and a random draw of the others, so the mix is not that of the screen.
# Test system: PfAP2-HC AP2 domain (GST-tagged)
# Experiment: gcPBM binding intensity (ln(normalized median fluorescence intensity)); higher = stronger DNA binding
# Method in brief: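 Binding intensity is the highest Masliner-normalised natural-log median intensity over replicate spots in either probe orientation. To obtain it, GST-tagged P. falciparum DNA-binding domains made in E. coli were incubated for 1 h on an Agilent 4 × 180k array of primer-extended double-stranded 36-bp intergenic genomic probes plus negative controls. Detection used Alexa488 anti-GST antibody with scanning at 488 nm.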
row,Sequence,gcPBM binding intensity (ln)
1,TTAGGACAAAAAAAAATAAAAATAAAATAAAATAAT [CACACA_negctrl_site1613],9.61
2,AATATAATATAATGCACACATAAAAAAAAAATCAAA [CACACA_site122],9.89
3,TATTTAACACCTTATACACACTTTCTTCCTTTTTTA [CACACA_site4590],10.1
4,ATATATATTTAAACTACACACGCATATCTTAGAAAT [CACACA_site8348],10.1
5,AAAATACACGCATACACACACACACCCACCCATATA [CACACA_site639],11.5
6,TACATATACAGACACACACACACACCCCCACAAAAA [CACACA_site495],10.8
7,ATAAAGAAATAAAGTTGTACATTATATATATATATA [XGTACX_site7729],9.61
8,CATACACGCGGACACACACACACACGCATATATAAC [CACACA_site6427],11.2
9,TGGGAGCACAGACACACACACACACCGATATATATA [CACACA_site8001],11.3
10,TAATAATACCCAAGCACACACACACCCATATATATA [CACACA_site4831],10.6
11,GATAATTACGGACACACACACACACGCACAACTAAA [CACACA_site7254],10.7
12,TTTCTAAGAAAAAAAAAAAAAAAAAAAAAGATACAA [GTGCAC_negctrl_site525],9.24
13,AAACTATTCACTATAATACATTAGAAGTGAATAAAA [TGCATGCA_negctrl_site498],9.64
14,TTATTAAGTAAATCACATTTAATTTTTTTTTTTTTT [CACACA_negctrl_site1280],9.27
15,CACACGCACGGACACACACACAAAAAAAAAAAGAAA [CACACA_site6378],10.3
16,AATATTATATTTTATTGTACTAATAAAAATATATGC [XGTACX_site5435],9.43
17,ATATTTGTATAAATTGCACACTTTATTTTTTTTAAG [CACACA_site1558],9.61
18,ACATCAAGCGGACACACACACACACCGACAGACACA [CACACA_site4361],10.9
19,TTGTTTATTTGTAAAGCTAACAAGAAATGTGAATAT [CACACA_negctrl_site931],9.51
20,TAACAATATCTAGATACACACACATATCTCTCAATC [CACACA_site8122],10.4
21,ATTCTCCATGTTTGATGTACTCATATGACGACGGAG [XGTACX_site4923],9.52
22,CTATGAACACACACATGTACATATATTAACTCGCTA [XGTACX_site8805],9.98
23,TAAATAAAAAGACACACACACATATTTATATTTATA [CACACA_site7135],10.4

row,Sequence,gcPBM binding intensity (ln)
1,AATACATAATAACATGTACACACATTCTTCTATAAA [CACACA_site9344],9.82
2,AAAACAAATGCTTAAAGTACTTATTATTTTTCTTTT [XGTACX_site6324],9.57
3,AAGGATATAACATACACACACACACCCATATATATA [CACACA_site4142],11.1
4,AACAAAAAAACAAACACACACACACGCATATTTATA [CACACA_site7680],11.2
5,AATGATCAGATATACACACACACAAAAAAAAAAAAA [CACACA_site7806],10.4
6,TCCAAATGTTTGCGTTGTACTCTTTTTTTAAAACTA [XGTACX_site5148],9.73
7,TTTTTTTTTTGATGTTGTACATATATACTATATAAT [XGTACX_site1332],9.65
8,TACAATCTAAAATACACACACACAAACATATATTTA [CACACA_site3702],10.7
9,TTTCAATAATAAAAAACACACACAAAAAAAAATAAT [CACACA_site8905],11
10,AAGAAAATTAACCCATGTACTTATGTAGATAGCAAG [XGTACX_site1049],9.87
11,AAAAAAAACACGCGCACACACACACCCACAGACACA [CACACA_site5253],10.7
12,TACACGCATAAACACACACACACACCCATATATATA [CACACA_site8114],11.3
13,GGTACATACAAACACACACACAAAAAAAAAAAAATA [CACACA_site1577],10.3
14,ATAATCCTTAGACACACACACACACGAATAAATAAA [CACACA_site6364],11.3
15,TATATATAGAAACACACACACATATATATATATATT [CACACA_site4115],10.5
16,TGAAAATGGGAACCGTGTACAGGGCAGTTATAGGGG [XGTACX_site2950],9.87
17,GAAATAGAGAGACACACACACATATATTTATGTATT [CACACA_site7794],10.4
18,ACATAAATATATGACACACACACATATTATATATAT [CACACA_site3065],11.1
19,AAAAATAAAGGGTGTGCACACAAAAATATATATATA [CACACA_site1727],11
20,CAATCAAATAGACACACACACACCTAAACATAAAAG [CACACA_site7322],11.1
21,TAAATAAATAAAAAAACACACATATAAATATAAATA [CACACA_site7815],9.93
22,TATAAGCAAAAACACACACACATATATATATATATA [CACACA_site3804],10.2
23,AACTTTGAGACATAGTGTACTTACACAATCTTAATA [XGTACX_site3712],9.63

# From the supplement of paper PMC11417369
